Data as given in PubChem BioAssay (NCI).
The panel holds about 79,000 compounds, 15% with a hit somewhere; the sample as a whole holds those more often. Active and inactive are the calls of the source. Cut-off read from the data, not from the text of the source: active = growth inhibition above about 70%; inactive = the rest.

How the values were obtained:
[1] = NCI Yeast Anticancer Drug Screen. Data for the rad52 strain (AID 147);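 note: 0% = growth of vehicle-treated control cultures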; settings: S. cerevisiae rad52 mutant growth inhibition, stronger effect = higher value
Outline: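 The repair-mutant yeast strain was incubated with compounds, then growth was read and inhibition derived relative to vehicle.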

[2] = NCI Yeast Anticancer Drug Screen. Data for the wt1 strain (AID 149);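 note: 0% = growth of vehicle-treated wt1 cultures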; settings: S. cerevisiae wt1 strain (SPY 50644) growth inhibition, stronger effect = higher value
Outline: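 wt1 strain grown with compound or vehicle; inhibition taken from the growth difference.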

[3] = NCI Yeast Anticancer Drug Screen. Data for the rad50EPP+ strain (AID 151);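 note: 0% = growth of vehicle-treated control cultures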; settings: S. cerevisiae rad50 mutant strain, stronger effect = higher value
Outline: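 Vehicle-normalised growth inhibition; rad50EPP+ yeast strain, altered in DNA damage repair, compound-treated.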

[4] = NCI Yeast Anticancer Drug Screen. Data for the rad50 strain (AID 155);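 note: 0% = growth of vehicle-only cultures of the same strain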; settings: S. cerevisiae rad50 strain growth inhibition, stronger effect = higher value
Outline: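 DNA repair mutant yeast, compound exposure, growth read-out; inhibition is taken relative to vehicle.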

[5] = NCI Yeast Anticancer Drug Screen. Data for the mec2-1 strain (AID 157); settings: S. cerevisiae mec2-1 strain, stronger effect = higher value
Outline: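 Mutant yeast (mec2-1) grown with compound; growth inhibition relative to vehicle control reported.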

[6] = NCI Yeast Anticancer Drug Screen. Data for the rad14 strain (AID 159);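 note: 0% = growth of vehicle-treated control cultures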; settings: S. cerevisiae rad14 strain growth inhibition, stronger effect = higher value
Outline: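 DNA repair-defective yeast, compound-exposed; % growth inhibition derived by comparison with vehicle-treated controls.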

[7] = NCI Yeast Anticancer Drug Screen. Data for the sgs1 mgt1 strain (AID 161);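 note: 0% = growth of cultures given vehicle only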; settings: S. cerevisiae sgs1 mgt1 strain, stronger effect = higher value
Outline: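 Percent growth inhibition was derived by comparing compound-exposed mutant yeast with vehicle-exposed cultures. The strain carries alterations in DNA damage repair.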

[8] = NCI Yeast Anticancer Drug Screen. Data for the CLN2oe strain (AID 163);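 note: 0% = growth of vehicle-only control cultures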; settings: S. cerevisiae CLN2oe strain, stronger effect = higher value
Outline: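 Compounds are applied to yeast harbouring a defined cell-cycle control change; reduced growth compared with vehicle-treated controls gives the value.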

[9] = NCI Yeast Anticancer Drug Screen. Data for the cln2 rad14 strain (AID 165);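 note: 0% = growth equal to vehicle treated cultures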; settings: S. cerevisiae cln2 rad14 strain, stronger effect = higher value
Outline: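 Readout is yeast growth inhibition versus vehicle-treated controls, using a strain with cln2 and rad14 alterations exposed to compound.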

[10] = NCI Yeast Anticancer Drug Screen. Data for the bub3 strain (AID 167); settings: S. cerevisiae bub3 mutant strain, stronger effect = higher value
Outline: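 In this screen, a yeast mutant lacking normal mitotic checkpoint function is challenged with compound. Relative growth versus vehicle gives the inhibition value.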

[11] = NCI Yeast Anticancer Drug Screen. Data for the wt2 strain (AID 169);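 note: 0% = growth of vehicle-treated yeast cultures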; settings: S. cerevisiae wt2 strain growth inhibition, stronger effect = higher value
Outline: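 Against vehicle-treated controls, the growth of yeast exposed to each compound was compared, and the inhibition was recorded.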

[12] = NCI Yeast Anticancer Drug Screen. Data for the mlh1 strain (AID 171);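 note: 0% = growth of vehicle-treated control cultures of the same strain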; settings: S. cerevisiae mlh1 strain growth inhibition, stronger effect = higher value
Outline: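 Measured: yeast growth. Reference: vehicle-treated controls. Organism: strain with a defined alteration affecting DNA damage repair or cell cycle control, treated with compound.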

[13] = NCI Yeast Anticancer Drug Screen. Data for the sgs1 strain (AID 173);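 note: 0% = growth of vehicle-only control cultures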; settings: S. cerevisiae sgs1 mutant, stronger effect = higher value
Outline: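 Each compound was added to cultures of the altered yeast strain. Growth was recorded, and inhibition was derived by comparison with vehicle controls.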

[14] = NCI Yeast Anticancer Drug Screen. Data for the mlh1 rad18 strain (AID 175); settings: S. cerevisiae mlh1 rad18 strain growth inhibition, stronger effect = higher value
Outline: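 Genetically defined yeast (DNA repair-deficient) exposed to compounds; growth inhibition determined relative to vehicle.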

[15] = NCI Yeast Anticancer Drug Screen. Data for the rad18 strain (AID 177); settings: S. cerevisiae rad18 mutant growth inhibition, stronger effect = higher value
Outline: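 Vehicle-treated cultures served as the baseline for scoring compound-induced growth inhibition in DNA-repair-mutant yeast.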

[16] = NCI Yeast Anticancer Drug Screen. Data for the mgt1 strain (AID 153); settings: S. cerevisiae mgt1 mutant growth inhibition, stronger effect = higher value
Outline: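 Vehicle-normalized growth inhibition is determined in mgt1 yeast, a strain selected for a defined alteration in DNA repair or cell cycle control.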

[17] = at 5.0 µM (retest, dose inferred, filed as 0.5)
[18] = at 50.0 µM (retest, dose inferred, filed as 5.0)

Measured: growth inhibition

Cn1c(-c2ccc(/C=N\N3CCN(/N=C/c4ccc(-c5c[n+]6ccccc6n5C)cc4)CC3)cc2)c[n+]2ccccc12
active: [1]; at 100.0 µM 82% | [2]; at 100.0 µM 92% | [4]; [18] 94% | [4]; at 100.0 µM 91% | [5]; at 33.0 µM 78% | [5]; [18] 96% | [5]; at 100.0 µM 93% | [6]; at 100.0 µM 84% | [7]; [18] 95% | [7]; at 50.0 µM 72.4% | [8]; at 100.0 µM 86% | [10]; [18] 95% | [10]; at 50.0 µM 80.5% | [10]; at 100.0 µM 91% | [11]; at 33.0 µM 74% | [11]; at 100.0 µM 92% | [12]; at 100.0 µM 90% | [13]; at 100.0 µM 90% | [14]; [18] 94% | [14]; at 50.0 µM 84.3% | [15]; at 100.0 µM 87%
inactive: [1]; at 1.2 µM -56% | [1]; at 3.7 µM -61% | [1]; at 11.0 µM -48% | [1]; at 33.0 µM 23% | [2]; at 1.2 µM -9% | [2]; at 3.7 µM -13% | [2]; at 11.0 µM -4% | [2]; at 33.0 µM 28% | [3]; at 1.2 µM -36% | [3]; at 3.7 µM -26% | [3]; at 11.0 µM -27% | [3]; at 33.0 µM -9% | [3]; at 100.0 µM 6% | [4]; at 1.2 µM -15% | [4]; at 3.7 µM -16% | [4]; [17] -2% | [4]; at 11.0 µM -4% | [4]; at 33.0 µM 51% | [4]; at 50.0 µM 49% | [5]; at 1.2 µM -8% | [5]; at 3.7 µM -17% | [5]; [17] 15% | [5]; at 11.0 µM 11% | [5]; at 50.0 µM 25.4% | [6]; at 1.2 µM -31% | [6]; at 3.7 µM -36% | [6]; at 11.0 µM -16% | [6]; at 33.0 µM 17% | [7]; [17] 19% | [8]; at 1.2 µM -22% | [8]; at 3.7 µM -41% | [8]; at 11.0 µM -27% | [8]; at 33.0 µM 52% | [9]; [17] -5% | [9]; [18] 69% | [9]; at 50.0 µM 22.4% | [10]; at 1.2 µM -13% | [10]; at 3.7 µM 0% | [10]; [17] 19% | [10]; at 11.0 µM -2% | [10]; at 33.0 µM 54% | [11]; at 1.2 µM -50% | [11]; at 3.7 µM -36% | [11]; at 11.0 µM -37% | [12]; at 1.2 µM -17% | [12]; at 3.7 µM -13% | [12]; at 11.0 µM 3% | [12]; at 33.0 µM 57% | [13]; at 1.2 µM -20% | [13]; at 3.7 µM -33% | [13]; at 11.0 µM -17% | [13]; at 33.0 µM 65% | [14]; [17] 46% | [15]; at 1.2 µM -23% | [15]; at 3.7 µM -19% | [15]; at 11.0 µM -31% | [15]; at 33.0 µM 47%

Oc1[nH]c2ccccc2c1N=NC(=S)N1CCCCC1
inactive: [1]; at 1.2 µM 6% | [1]; at 3.7 µM 11% | [1]; at 11.0 µM 19% | [2]; at 1.2 µM -1% | [2]; at 3.7 µM 0% | [2]; at 11.0 µM 4% | [3]; at 1.2 µM 6% | [3]; at 3.7 µM 16% | [3]; at 11.0 µM 28% | [3]; at 33.0 µM 39% | [3]; at 100.0 µM 58% | [16]; at 1.2 µM 0% | [16]; at 3.7 µM 1% | [16]; at 11.0 µM 23% | [5]; at 1.2 µM 4% | [5]; at 3.7 µM 6% | [5]; [17] 41% | [5]; at 11.0 µM 23% | [6]; at 1.2 µM 4% | [6]; at 3.7 µM -3% | [6]; at 11.0 µM 9% | [7]; [17] -8% | [8]; at 1.2 µM 2% | [8]; at 3.7 µM -4% | [8]; at 11.0 µM 20% | [9]; [17] 0% | [10]; at 1.2 µM -1% | [10]; at 3.7 µM 5% | [10]; [17] -18% | [10]; at 11.0 µM 15% | [11]; at 1.2 µM 5% | [11]; at 3.7 µM 6% | [11]; at 11.0 µM 13% | [12]; at 1.2 µM 4% | [12]; at 3.7 µM 4% | [12]; at 11.0 µM 16% | [13]; at 1.2 µM 14% | [13]; at 3.7 µM 16% | [13]; at 11.0 µM 28% | [14]; [17] 22% | [15]; at 1.2 µM 5% | [15]; at 3.7 µM 9% | [15]; at 11.0 µM 24%
active: [1]; at 33.0 µM 97% | [1]; at 100.0 µM 98% | [2]; at 33.0 µM 90% | [2]; at 100.0 µM 98% | [16]; at 33.0 µM 97% | [16]; at 100.0 µM 99% | [5]; at 33.0 µM 97% | [5]; [18] 98% | [5]; at 50.0 µM 80.4% | [5]; at 100.0 µM 99% | [6]; at 33.0 µM 97% | [6]; at 100.0 µM 99% | [7]; [18] 99% | [7]; at 50.0 µM 87% | [8]; at 33.0 µM 98% | [8]; at 100.0 µM 99% | [9]; [18] 99% | [9]; at 50.0 µM 84.8% | [10]; at 33.0 µM 91% | [10]; [18] 99% | [10]; at 50.0 µM 90.3% | [10]; at 100.0 µM 96% | [11]; at 33.0 µM 94% | [11]; at 100.0 µM 99% | [12]; at 33.0 µM 96% | [12]; at 100.0 µM 98% | [13]; at 33.0 µM 99% | [13]; at 100.0 µM 99% | [14]; [18] 99% | [14]; at 50.0 µM 86.5% | [15]; at 33.0 µM 89% | [15]; at 100.0 µM 97%
